This is a sample that favours compounds with a hit; in the whole collection about 6.7% have one here.
Pf_Dd2_growth: P. falciparum Dd2 growth inhibitors, primary screen, SYBR Green fluorescence, single dose replicates; 2.3% of 94,000 active; activity change, % at 10 µM; 72 h; stronger effect = lower value; in the data active means activity change below about -80%; inconclusive means no clear call, values can overlap the other calls
C_diff_growth: C. difficile growth inhibitors, primary screen, HTS. Clostridium difficile clinical isolate growth, OD600, 24 h; stronger effect = lower value. growth activity, negative = inhibition, % at 16 µg/mL (by protocol). 0.25% of 86,000 active. AID 1259249, 2017;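 active means mean growth activity at or below -80% and every replicate also at or below -80%; inconclusive means mean at or below -80% but some replicate above -80%; inactive means mean growth activity above -80%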;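 further: 0% = DMSO wells and -100% = levofloxacin 16 µg/mL wells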
T_cruzi_growth-1: T. cruzi intracellular proliferation inhibitors, primary screen, cell-based, beta-gal Tulahuen parasites, NIH3T3 host, luminescence | inhibition, % at 8.34 µM | 5.9% of 77,000 active | T. cruzi beta-gal in NIH3T3, GalScreen luminescence, 90 h;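 active means mean inhibition above about 93%, with at least 55% of replicates each passing it, limit read from the data, passing the limit was not always enough; inconclusive means only one of those two conditions holds; inactive means neither condition holds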
T_cruzi_growth-2: T. cruzi intracellular proliferation inhibitors, confirmation, cell-based, NIH3T3 host, beta-gal parasite, luminescence, cherry-pick; 72% of 5,600 active; inhibition, % at 8.35 µM; T. cruzi beta-gal in NIH3T3, GalScreen luminescence, 90 h; shares compounds with T_cruzi_growth-1;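 active means mean replicate inhibition above about 95% and at least 55% of replicates individually reaching it, limit read from the data; inconclusive means only one of the two criteria is met; inactive means neither criterion is met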
T_cruzi_growth-3: inhibitors of intracellular T. cruzi replication, confirmation, NIH3T3 host cells, beta-gal parasites, cherry-pick, set 2 | shares compounds with T_cruzi_growth-1 | T. cruzi beta-gal in NIH3T3, GalScreen luminescence, 90 h | inhibition, % at 2.09 µM | 21% of 5,600 active;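 active means mean inhibition above about 95%, with at least 55% of replicates also reaching it, limit read from the data; inconclusive means meets just one of the two conditions; inactive means meets neither condition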;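 further: plate controls were neutral control median for no effect and positive control median for full effect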
3T3_cytotox: cytotoxicity in mouse NIH/3T3 fibroblasts, confirmation, cytotoxicity control for T. cruzi proliferation inhibitor project, cell-based, cherry-pick, single point; NIH/3T3 viability, CellTiter-Glo ATP luminescence, 90 h; 14% of 5,600 active; shares compounds with T_cruzi_growth-1; cytotoxicity (signal decrease), % at 8.35 µM;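 active means mean signal decrease across replicates above about 35% based on untreated-well scatter, with enough replicates individually passing, limit read from the data; inconclusive means no rule stated though some were filed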;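 further: 0% = median of neutral control wells and 100% = median of positive control wells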
3T3_cytotox_2: NIH/3T3 fibroblast cytotoxicity, confirmation, cytotoxicity control, cell-based, cherry-pick, single point, set 2; inhibition, % at 24.9 µM; shares compounds with T_cruzi_growth-1; 56% of 5,600 active; NIH/3T3 viability, CellTiter-Glo ATP luminescence, 90 h;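 active means mean loss of cell viability signal at or above a set limit, and enough replicates individually reaching it; inconclusive means meets only the mean limit or only the replicate share; inactive means meets neither condition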;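 further: 0% = median of neutral control wells and 100% = median of positive control wells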
The depositor's hits bear a star; ? = inconclusive; · = no result given; ! = a repeat was not active.

SMILES Pf_Dd2_growth C_diff_growth T_cruzi_growth-1 T_cruzi_growth-2 T_cruzi_growth-3 3T3_cytotox 3T3_cytotox_2
O=S(=O)(Cc1ccccc1)N1CCCCN2[C@H](CO)[C@H](c3ccc(-c4ccc(F)cc4)cc3)[C@H]2C1 -48 47 ? 94 102* 64* 104*
OC[C@@H]1[C@H](c2ccc(-c3cccnc3)cc2)[C@@H]2CN(Cc3ccccn3)CCCCN12 -45 -4 95 · · · ·
COCC(=O)N1CC[C@@H]2[C@H]1c1cc(-c3cccc(F)c3)ccc1N(C)[C@@H]2CO 15 -4 103* 103* 34 7 11
Cc1ccc(S(=O)(=O)Nc2ccc3c(c2)C(=O)N([C@H](C)CO)C[C@@H](C)[C@H](CN(C)C(=O)Nc2ccccc2)OCCCC[C@@H](C)O3)cc1 -74 · 72 · · · ·
Cc1ccc(S(=O)(=O)N(C)C[C@H]2OCCCC[C@H](C)Oc3ccc(NS(=O)(=O)c4cccs4)cc3C(=O)N([C@H](C)CO)C[C@@H]2C)cc1 -45 · 68 · · · ·
CNC[C@H]1Oc2ccc(NS(=O)(=O)c3cn(C)cn3)cc2CC(=O)N([C@H](C)CO)C[C@@H]1C 42 -10 -7 · · · ·
O=C(C[C@H]1CC[C@H]2[C@@H](COC[C@H](O)CN2S(=O)(=O)c2ccc(F)cc2)O1)N[C@H]1CCN(Cc2ccccc2)C1 -25 -4 100* 70 53 -11 -21
C[C@@H]1CN([C@@H](C)CO)C(=O)c2cc(NC(=O)Cc3ccccc3)ccc2O[C@H]1CN(C)C(=O)Nc1cccc2ccccc12 -37 3 54 · · · ·
Cc1ccccc1-c1ccc([C@H]2[C@@H](CO)N3CCCCN(Cc4cccnc4)C[C@H]23)cc1 -65 3 109* 106* 91 46* 106*
C[C@H](CO)N1C[C@H](C)[C@@H](CN(C)Cc2ccc3c(c2)OCO3)Oc2ccc(NC(=O)Nc3cccc4ccccc34)cc2CC1=O -29 8 109* 101* 104* 41* 52*
COc1ccc(C#Cc2ccc([C@@H]3[C@@H](CO)N4CCCCN(C(=O)Nc5ccccc5F)C[C@H]34)cc2)cc1 ? 6 103 · · · ·
C[C@@H]1CN([C@H](C)CO)C(=O)CCCn2nncc2CO[C@@H]1CN(C)Cc1ccc2cccnc2c1 -6 · -1 · · · ·
COc1cccc(S(=O)(=O)Nc2ccc3c(c2)OC[C@@H](C)N(Cc2ccccc2F)C[C@@H](C)[C@@H](OC)CN(C)C3=O)c1 33 · ? · · · ·
C[C@@H]1CCCCO[C@@H](CN(C)C(=O)CCCN(C)C)[C@@H](C)CN([C@H](C)CO)C(=O)c2cc(NC(=O)NC3CCCCC3)ccc2O1 27 -6 34 · · · ·
C[C@H]1CN([C@@H](C)CO)C(=O)c2c(c3ccccc3n2C)-c2ccccc2CO[C@@H]1CN(C)C(=O)[C@@H](Cc1ccccc1)N(C)C -15 -9 -9 · · · ·
C[C@H](CO)N1C[C@H](C)[C@H](CN(C)C(=O)c2cnccn2)Oc2ncc(/C=C/c3ccccc3)cc2C1=O -19 0 · · · · ·
C[C@H](CO)N1C[C@H](C)[C@H](CN(C)C(=O)c2ccccn2)Oc2cc(C#Cc3ccc(F)cc3)ccc2S1(=O)=O -27 -1 119*! 99* 39 23 21
N#C[C@H]1[C@@H](c2ccc(C#Cc3ccc(F)cc3)cc2)[C@H](CO)N1C(=O)C1CCC1 -39 -29 93 · · · ·
C[C@@H]1CN([C@@H](C)CO)C(=O)c2cc(NC(=O)Nc3ccc(C(F)(F)F)cc3)ccc2O[C@H]1CN(C)S(=O)(=O)c1cccs1 -8 1 ? 80 48 ? 57*
CCCNC(=O)Nc1ccc2c(c1)OC[C@@H](C)N(C(=O)C1CC1)C[C@H](C)[C@@H](OC)CN(C)C2=O · · 65 · · · ·
CC(C)C#Cc1ccc2c(c1)O[C@H](CN(C)Cc1cccnc1)[C@@H](C)CN([C@H](C)CO)S2(=O)=O -63 2 107* 108* 104* -21 102*
CC(C)CC#Cc1ccc2c(c1)O[C@H](CN(C)C(=O)C1CCOCC1)[C@@H](C)CN([C@H](C)CO)S2(=O)=O -6 0 82 · · · ·
COc1ccc2c3c([nH]c2c1)[C@H](CO)N(S(C)(=O)=O)CC31CCN(Cc2ccccc2)CC1 -60 7 · · · · ·
CN1C(=O)c2cc(NC(=O)c3cnccn3)ccc2OC[C@H]2O[C@@H](CC(=O)N[C@H]3CCN(Cc4ccccc4)C3)CC[C@@H]21 7 -2 82 · · · ·
CCCNC(=O)N(C)C[C@H]1Oc2ncc(C3=CCCCC3)cc2C(=O)N([C@H](C)CO)C[C@H]1C 15 9 25 · · · ·
SMILES Pf_Dd2_growth C_diff_growth T_cruzi_growth-1 T_cruzi_growth-2 T_cruzi_growth-3 3T3_cytotox 3T3_cytotox_2
COc1cccc(CNC(=O)c2cc3c(c(-c4cccc(-c5cccc(C#N)c5)c4)n2)[C@H](CCO)N([S@@](=O)C(C)(C)C)C3)c1 -55 · 74 · · · ·
CCS(=O)(=O)N1CCCCN2[C@H](CO)[C@H](c3ccc(-c4ccccc4)cc3)[C@H]2C1 -9 -11 84 · · · ·
CCCC(=O)Nc1ccc2c(c1)C(=O)N(C)[C@@H]1CC[C@@H](CC(=O)OC)O[C@@H]1CO2 3 15 -21 · · · ·
COCC(=O)Nc1ccc2c(c1)C(=O)N(C)C[C@H](OC)[C@H](C)CN(C(=O)C1CCCC1)[C@H](C)CO2 -13 · -9 · · · ·
CCCNC(=O)N1C[C@H](C)[C@H](OC)CN(C)C(=O)c2cc(NC(=O)CC)ccc2OC[C@@H]1C 3 · 41 · · · ·
CC(C)NC(=O)Nc1ccc2c(c1)CC(=O)N([C@H](C)CO)C[C@@H](C)[C@H](CN(C)Cc1ccccc1)O2 16 -8 16 · · · ·
CCC(=O)N1CC2(CCN(Cc3ccncc3)CC2)c2c(n(C)c3cc(OC)ccc23)[C@H]1CO 18 -4 · · · · ·
N#Cc1cccc(-c2ccc([C@@H]3[C@@H](CO)N4CCCCN(C(=O)Nc5ccc(F)cc5)C[C@@H]34)cc2)c1 4 39 109* 106* 75 47* 98*
COc1ccc(CNC(=O)C[C@@H]2C[C@@H]3c4cc(NS(C)(=O)=O)ccc4O[C@@H]3[C@H](CO)O2)cc1 15 2 4 · · · ·
O=C(CN1CCOCC1)N1CCCCN2[C@H](CO)[C@H](c3ccc(-c4ccccc4F)cc3)[C@@H]2C1 22 -4 85 · · · ·
COc1ccc(S(=O)(=O)N(C)C[C@@H]2Oc3cc(C#CC4CC4)ccc3S(=O)(=O)N([C@@H](C)CO)C[C@H]2C)cc1 -76 9 112* 102* 77 53* 40*

Compound activity from PubChem.
